Results filed as inconclusive are left out. Active and inactive are the calls of the source. Calls follow the shape of the full dose curve. Starred links: 1 amine or outer side, 2 acyl side, 3 side chain; linkers in the order of their positions; H or OH if unused. Positions of bridges follow the written chain, without caps; N, C: chain ends. Non-standard residues stand in square brackets, D forms with d. Residues, ends and D or L forms follow the SMILES beside them. Chains are numbered I, II in the order given. Actinocin(9to1) = Cc1c2oc3c(C)ccc(C(=O)[*:1])c3nc-2c(C(=O)[*:2])c(N)c1=O; NMeV = CN[C@H](C(=O)O)C(C)C; Sar = CNCC(=O)O
What was measured:
[1] = biological target: Acetylcholinesterase (Homo sapiens) (UniProt P22303); experiment: Acetylcholinesterase (AChE) small molecule antagonists: colormetric cell-based qHTS assay (AID 1347395); also: nearly all actives have a fitted effect of over 30% in size
In short: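 In this cell-based qHTS, attached SH-SY5Y cells were treated with test chemicals for 30 min, after which acetylthiocholine hydrolysis was followed by DTNB colour development over 90 min at 37 C.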

[2] = biological target: Acetylcholinesterase (Homo sapiens) (UniProt P22303); experiment: Acetylcholinesterase (AChE) small molecule antagonists: enzyme-based qHTS assay (AID 1347397); conditions: Potency: AChE enzyme activity inhibition; outcome: AChE enzyme activity inhibition; also: nearly all actives have a fitted effect of over 55% in size
In short: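 Compound or DMSO vehicle was pin-transferred onto recombinant human AChE (50 mU/mL as dispensed) and left 30 min at room temperature. Acetylthiocholine with DTNB then started the reaction, read colorimetrically 10 min later.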

[3] = biological target: Acetylcholinesterase (Homo sapiens) (UniProt P22303); experiment: Acetylcholinesterase (AChE) small molecule antagonists: fluorescence cell-based qHTS assay (AID 1347398); conditions: Potency: AChE activity; outcome: AChE activity; also: nearly all actives have a fitted effect of over 50% in size
In short: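 Using neuroblastoma SH-SY5Y cells as the enzyme source, test chemicals are preincubated 30 min at 37 C; AChE-driven acetylthiocholine cleavage is then quantified by thiocholine-dependent Thiolite Green fluorescence after 40 min at room temperature.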

[4] = biological target: Acetylcholinesterase (Homo sapiens) (UniProt P22303); experiment: Acetylcholinesterase (AChE) small molecule antagonists: enzyme-based qHTS assay with human liver microsomes (AID 1347399); conditions: Potency: qHTS inhibition; outcome: qHTS inhibition; also: nearly all actives have a fitted effect of over 60% in size
In short: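 Recombinant human AChE (50 mU/mL in the enzyme mix) and human liver microsomes (0.25 mg/mL final) were preincubated with compound and NADPH (0.25 mg/mL final) for 30 min at 37 C. Acetylthiocholine/DTNB was then added; thiocholine was read colorimetrically after 10 min at room temperature.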
% is scaled to controls: 0 for no effect and ±100 for the full control effect.

Acetylcholinesterase (Homo sapiens), sequence (P22303 whole entry, looked up): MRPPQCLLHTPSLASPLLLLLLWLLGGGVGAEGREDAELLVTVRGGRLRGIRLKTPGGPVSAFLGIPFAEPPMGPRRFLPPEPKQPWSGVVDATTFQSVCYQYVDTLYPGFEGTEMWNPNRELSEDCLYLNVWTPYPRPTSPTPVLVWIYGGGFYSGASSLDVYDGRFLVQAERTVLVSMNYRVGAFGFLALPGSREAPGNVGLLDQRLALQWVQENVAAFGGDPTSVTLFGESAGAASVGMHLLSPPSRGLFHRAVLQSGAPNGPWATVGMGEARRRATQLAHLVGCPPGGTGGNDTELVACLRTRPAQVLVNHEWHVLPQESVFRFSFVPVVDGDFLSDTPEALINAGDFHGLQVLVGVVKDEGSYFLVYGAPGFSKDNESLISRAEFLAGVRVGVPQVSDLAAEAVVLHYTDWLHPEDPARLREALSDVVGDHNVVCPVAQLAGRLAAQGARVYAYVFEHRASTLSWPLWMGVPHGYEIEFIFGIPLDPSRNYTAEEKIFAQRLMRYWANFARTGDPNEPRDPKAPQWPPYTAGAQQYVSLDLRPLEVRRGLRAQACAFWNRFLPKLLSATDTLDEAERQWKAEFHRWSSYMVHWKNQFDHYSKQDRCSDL

CN(C)c1cccc(O)c1
inactive: Potency [1] | Potency [2] | Potency [3] | Potency [4]

C=C(C)C(=O)OCCCCCC
inactive: Potency [1] | Potency [2] | Potency [3] | Potency [4]

NC(=S)Nc1cccc2ccccc12
inactive: activity, negative = inhibition [1] -0.35% [at 10.5 µM] | activity change, negative = inhibition [2] -0.679% [at 10.5 µM] | activity change, negative = inhibition [3] -3.97% [at 10.5 µM] | activity change, negative = inhibition [4] 0.729% [at 10.5 µM]

C=CCOC(=O)CCCCCC
inactive: Potency [1] | Potency [2] | Potency [3] | Potency [4]

CCC/C=C/C=O
inactive: Potency [1] | Potency [2] | Potency [3] | Potency [4]

O=S(=O)(O)c1ccc2cc(O)ccc2c1
inactive: Potency [1] | Potency [2] | Potency [3] | Potency [4]

Cc1c2oc3c(C)ccc(C(=O)N[C@@H]4C(=O)N[C@H](C(C)C)C(=O)N5CCC[C@H]5C(=O)N(C)CC(=O)N(C)[C@@H](C(C)C)C(=O)O[C@@H]4C)c3nc-2c(C(=O)N[C@@H]2C(=O)N[C@H](C(C)C)C(=O)N3CCC[C@H]3C(=O)N(C)CC(=O)N(C)[C@@H](C(C)C)C(=O)O[C@@H]2C)c(N)c1=O (I: T[dV]P[Sar][NMeV] / II: T[dV]P[Sar][NMeV]; ester I:1-I:C, II:1-II:C; linker I:N-II:N via Actinocin(9to1))
inactive: Potency [1] | Potency [2] | Potency [3] | Potency [4]

CN(C)/N=N/c1nc[nH]c1C(N)=O
inactive: Potency [1] | Potency [2] | Potency [3] | Potency [4]

Nc1ccn([C@@H]2O[C@H](CO)[C@@H](O)[C@@H]2O)c(=O)n1
inactive: Potency [1] | Potency [2] | Potency [3] | Potency [4]

OC[C@@H](O)[C@@H](O[C@@H]1O[C@H](CO)[C@H](O)[C@H](O)[C@H]1O)[C@H](O)[C@@H](O)CO
inactive: Potency [1] | Potency [2] | Potency [3] | Potency [4]

CC(C)OC(C)C
inactive: Potency [1] | Potency [2] | Potency [3] | Potency [4]

C#C[C@]1(O)CC[C@H]2[C@@H]3CCC4=Cc5oncc5C[C@]4(C)[C@H]3CC[C@@]21C
inactive: Potency [1] | Potency [2] | Potency [3] | Potency [4]

Oc1ccc(Cc2ccccc2)cc1
inactive: Potency [1] | Potency [2] | Potency [3] | Potency [4]

O=C(O)c1[nH]n(-c2ccc(S(=O)(=O)O)cc2)c(=O)c1N=Nc1ccc(S(=O)(=O)O)cc1
inactive: Potency [1] | Potency [2] | Potency [3] | Potency [4]

OC1CCCC1
inactive: Potency [1] | Potency [2] | Potency [3] | Potency [4]

CC(C)(C)CC(=O)OCC(=O)[C@@]1(O)CC[C@H]2[C@@H]3CCC4=CC(=O)C=C[C@]4(C)[C@H]3[C@@H](O)C[C@@]21C
inactive: Potency [1] | Potency [2] | Potency [3] | Potency [4]

CO[Si](OC)(OC)OC
inactive: Potency [1] | Potency [2] | Potency [3] | Potency [4]

CCCC(C)CC (stereo not given)
inactive: Potency [1] | Potency [2] | Potency [3] | Potency [4]

CCOC(=O)[C@H](CCc1ccccc1)N[C@@H](C)C(=O)N1Cc2ccccc2C[C@H]1C(=O)O
inactive: Potency [1] | Potency [2] | Potency [3] | Potency [4]

N[C@H](Cc1c[nH]c2ccccc12)C(=O)O
inactive: Potency [1] | Potency [2] | Potency [3] | Potency [4]

OCCN1CCN(CCO)CC1
inactive: Potency [1] | Potency [2] | Potency [3] | Potency [4]

IC(I)I
inactive: Potency [1] | Potency [2] | Potency [3] | Potency [4]

O=S(=O)(O)CO
inactive: Potency [1] | Potency [2] | Potency [3] | Potency [4]

CCCCOCCOC(=O)COc1cc(Cl)c(Cl)cc1Cl
inactive: Potency [1] | Potency [2] | Potency [3] | Potency [4]

CN1C(=O)N(C)C(O)C1O (stereo not given)
inactive: Potency [1] | Potency [2] | Potency [3] | Potency [4]

CC(C)c1ccc2sc3ccccc3c(=O)c2c1
inactive: Potency [1] | Potency [2] | Potency [3] | Potency [4]

NNc1nc(-c2ccc([N+](=O)[O-])cc2)cs1
inactive: Potency [1] | Potency [2] | Potency [3] | Potency [4]

Cc1ccc(-c2cc(C(F)(F)F)nn2-c2ccc(S(N)(=O)=O)cc2)cc1
inactive: Potency [1] | Potency [2] | Potency [3] | Potency [4]

O=[N+]([O-])c1c(Cl)cc(Cl)cc1Cl
inactive: Potency [1] | Potency [2] | Potency [3] | Potency [4]

CO[Si](C)(C)OC
inactive: Potency [1] | Potency [2] | Potency [3] | Potency [4]

CCCc1cc(C(N)=S)ccn1
inactive: Potency [1] | Potency [2] | Potency [3] | Potency [4]

CCCc1cc(=O)[nH]c(=S)[nH]1
inactive: Potency [1] | Potency [2] | Potency [3] | Potency [4]

O=C(O)CCSCCC(=O)O
inactive: Potency [1] | Potency [2] | Potency [3] | Potency [4]

NNC(=O)c1ccncc1
inactive: Potency [1] | Potency [2] | Potency [3] | Potency [4]

CCN(Cc1cccc(S(=O)(=O)O)c1)c1ccc(C(=C2C=CC(=[N+](CC)Cc3cccc(S(=O)(=O)O)c3)C=C2)c2ccccc2S(=O)(=O)[O-])cc1
inactive: Potency [1] | Potency [2] | Potency [3] | Potency [4]

C=CC(=O)OCCCCCCOC(=O)C=C
inactive: Potency [1] | Potency [2] | Potency [3] | Potency [4]

CC(C)CCOC(=O)/C=C/c1ccccc1
inactive: Potency [1] | Potency [2] | Potency [3] | Potency [4]

O=C(O)c1cccc(C(=O)O)c1
inactive: Potency [1] | Potency [2] | Potency [3] | Potency [4]

c1ccc2scnc2c1
inactive: Potency [1] | Potency [2] | Potency [3] | Potency [4]

CCCCCCCCCCC=CC1CC(=O)OC1=O (stereo not given)
inactive: Potency [1] | Potency [2] | Potency [3] | Potency [4]

CCN1CCc2nc(N)oc2CC1
inactive: Potency [1] | Potency [2] | Potency [3] | Potency [4]

CC(C)Oc1ccc2c(=O)c(-c3ccccc3)coc2c1
inactive: Potency [1] | Potency [2] | Potency [3] | Potency [4]

C=CCCCCCCCCCC
inactive: Potency [1] | Potency [2] | Potency [3] | Potency [4]

CCn1nc(C)c2c1C(=O)NCC(c1ccc(O)cc1)=N2
inactive: Potency [1] | Potency [2] | Potency [3] | Potency [4]

CC/C=C\CC/C=C/C(OCC)OCC
inactive: Potency [1] | Potency [2] | Potency [3] | Potency [4]

COC(=O)NN
inactive: Potency [1] | Potency [2] | Potency [3] | Potency [4]

OCC(O)[C@@H](O)[C@H](O)[C@H](O)CO[C@H]1O[C@H](CO)[C@@H](O)[C@H](O)[C@H]1O (stereo not given in full)
inactive: Potency [1] | Potency [2] | Potency [3] | Potency [4]

CC(=O)Oc1ccccc1C(=O)O
inactive: Potency [1] | Potency [2] | Potency [3] | Potency [4]

Clc1cccc(C(c2ccc3nc[nH]c3c2)n2ccnc2)c1 (stereo not given)
inactive: Potency [1] | Potency [2] | Potency [3] | Potency [4]

CCOc1ccc(NC(=O)CC(C)=O)cc1
inactive: Potency [1] | Potency [2] | Potency [3] | Potency [4]

CC(C)(C)C(=O)CC(=O)C(C)(C)C
inactive: Potency [1] | Potency [2] | Potency [3] | Potency [4]

FC(F)(F)C(Cl)Br (stereo not given)
inactive: Potency [1] | Potency [2] | Potency [3] | Potency [4]

C[Si](C)(CCCN)O[Si](C)(C)CCCN
inactive: Potency [1] | Potency [2] | Potency [3] | Potency [4]

Cc1cccc2cccnc12
inactive: Potency [1] | Potency [2] | Potency [3] | Potency [4]

CCCCCCCC/C=C\CCCCCCCC(=O)NCc1ccc(O)c(OC)c1
inactive: Potency [1] | Potency [2] | Potency [3] | Potency [4]

Nc1cc(N)cc(C(=O)O)c1
inactive: Potency [1] | Potency [2] | Potency [3] | Potency [4]

CC(C)c1ccccc1C(C)C
inactive: Potency [1] | Potency [2] | Potency [3] | Potency [4]

CCCC(C)C
inactive: Potency [1] | Potency [2] | Potency [3] | Potency [4]

COC(=O)c1ccc(C)cc1
inactive: Potency [1] | Potency [2] | Potency [3] | Potency [4]

CCCCCC(C)N (stereo not given)
inactive: Potency [1] | Potency [2] | Potency [3] | Potency [4]

Reference: PubChem BioAssay (Tox21)
